Where “and” joins values, the source holds several entries; their conditions need not be identical. Equal entries are not always repeated. The whole screen tested about 150,000 compounds, of which about 6,500 (4.3%) were called active. Inconclusive results (about 12%) are left out. The entries come from a sample that favours actives as a whole. A number with no mark means an inactive call. Calls come from the whole dose curve; as a rule, active = well fitted inhibition curve with a large enough effect (not every such curve was filed as active); inconclusive = small, poorly fitted or top-dose-only effect, or another doubt; inactive = no such curve, though single readings can be large or run the other way.
Biological target: 15-hydroxyprostaglandin dehydrogenase [NAD(+)] (Homo sapiens) (UniProt P15428)
Assay: qHTS Assay for Inhibitors of HPGD (15-Hydroxyprostaglandin Dehydrogenase)
Conditions: purified HPGD, NADH fluorescence kinetic, PGE2 substrate; activity change, negative = inhibition: active compounds read low
Excerpt: Human 15-Hydroxyprostaglandin dehydrogenase (HPGD) catalyzes the inactivation of prostaglandin E2, and plays a major role in cancer biology by antagonizing the oncogenic potential of cyclooxygenase type 2 (COX2). Assays are available, based on absorbance/fluorescence increase of NADH with the substrate 15-OH prostaglandin E2. References 1. Myung SJ, Rerko RM, Yan M, Platzer P, Guda K, Dotson A, Lawrence E, Dannenberg AJ, Lovgren AK, Luo G, Pretlow TP, Newman RA, Willis J, Dawson D, Markowitz SD. 15-Hydroxyprostaglandin dehydrogenase is an in vivo suppressor of colon tumorigenesis. […] 2. Yan M, Rerko RM, Platzer P, Dawson D, Willis J, Tong M, Lawrence E, Lutterbaugh J, Lu S, Willson JK, Luo G, Hensold J, Tai HH, Wilson K, Markowitz SD. 15-Hydroxyprostaglandin dehydrogenase, a COX-2 oncogene antagonist, is a TGF-beta-induced suppressor of human gastrointestinal cancers. Proc Natl Acad Sci U S A. 2004 Dec 14;101(50):17468-73. 3. Yang L, Amann JM, Kikuchi T, Porta R, Guix M, Gonzalez A, Park KH, Billheimer D, Arteaga CL, Tai HH, Dubois R, Carbone DP, Johnson DH. Inhibition of Epidermal Growth Factor Receptor Signaling Elevates 15-Hydroxyprostaglandin Dehydrogenase in Non-Small-Cell Lung Cancer. Cancer Res. 2007 Jun 15;67(12):5587-5593. Inhibition of HPGD activity was screened by utilizing prostaglandin as an electron donor and NAD+ as an electron acceptor/cofactor. An increase in the fluorescence intensity due to conversion of NAD+ to NADH was used to measure the enzyme activity. NIH Chemical Genomics Center [NCGC] Structural Genomics Consortium [SGC]
Buffer: 50 mM Tris-HCl, 0.01% Tween 20, pH 8. Enzyme Buffer: 50 mM Tris-HCl, 0.5 mM NAD+ and 0.01% Tween 20, pH 8. Reagents/Controls: Buffer in columns 3 and 4 as negative control (no enzyme). Substrate/cofactor solution: 1 mM NAD+ and 30 uM prostaglandin (Sigma, prostaglandin E2, # P5640) final concentrations dispensed throughout the plate. Enzyme: 20 nM HPGD final concentration in columns 1, 2, 5-48. Column 1 and 2 is neutral (100% activity). A titration of control inhibitor GW5074 (G6416 Sigma-Aldrich, St. Louis, MO) top concentration 10 mM in DMSO, then 1:2 dilution for a total of 16 concentrations in duplicate) was pin-transferred into column 2. Assay Steps: Three uL of enzyme were dispensed to 1536-well Greiner black solid bottom plates. Compounds and control inhibitor (23 nL) were transferred via Kalypsys PinTool. The plates were incubated for 15 min at room temperature, and then 1 uL of substrate/cofactor solution was added to start the reaction. The plates were immediately transferred to and read 5 times every 30 seconds on ViewLux High-throughput CCD imager (Perkin-Elmer) using 360 nm excitation and 450 nm emission fluorescence protocol. The fluorescence intensity difference between the last and the first time points was used to compute reaction progress.
% is set by controls: 0 for no effect and ±100 for the full control effect; potency is the fitted concentration of half-maximal effect.

15-hydroxyprostaglandin dehydrogenase [NAD(+)] (Homo sapiens), sequence (P15428 whole entry, looked up): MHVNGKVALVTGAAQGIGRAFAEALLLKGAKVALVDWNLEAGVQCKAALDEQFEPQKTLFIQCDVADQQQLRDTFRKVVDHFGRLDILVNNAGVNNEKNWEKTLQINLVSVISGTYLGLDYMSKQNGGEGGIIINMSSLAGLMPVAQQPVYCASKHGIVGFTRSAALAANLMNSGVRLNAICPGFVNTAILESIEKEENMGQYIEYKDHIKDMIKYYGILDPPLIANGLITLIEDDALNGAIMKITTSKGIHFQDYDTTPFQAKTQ

| SMILES | activity change, negative = inhibition | Potency |
| --- | --- | --- |
| COc1c(O)ccc2c1-c1c3c(cc4c1C(C2)N(C)CC4)OCO3 (configuration not stated) | -4.96% |  |
| COC1=C[C@]23CCCN2CCc2cc4c(cc2[C@@H]3[C@@H]1O)OCO4 | -6.42% |  |
| Cc1cccc(-n2c(C)nc3cc(C(=O)N4CCC5(CC4)OCCO5)ccc32)c1 |  | 14.1 µM (active) |
| CCCCn1c(O)c(C(CC)=NCc2ccco2)c(=O)[nH]c1=O | 1.83% |  |
| O=C(NCc1cccs1)c1ccc(Br)o1 |  | 20 µM (active) |
| CC(=O)NBr | -7.45% |  |
| C=CCN1CCC23c4c5ccc(O)c4O[C@H]2C(=O)CC[C@@]3(O)C1C5 (some centres not stated) | -13.3% |  |
| CCC1(c2ccccc2)C(=O)NC(=O)N(C)C1=O (configuration not stated) | -4.89% |  |
| O=C(C1CC(=O)N(C2CCCC2)C1)N1CCC2(CC1)OCCO2 (configuration not stated) | 6.18% |  |
| O=C1/C(=C\c2ccc3c(c2)OCO3)N2CCC1CC2 |  | 25.1 µM (active) |
| CC12CN3CC(C)(CN(C1)C3c1cccs1)C2 (configuration not stated) | -2.07% |  |
| C[C@@]12CCC3C(CC[C@@H]4CC(O)CC[C@@]34C)C1CCC2O (some centres not stated) | -3.43% |  |
| CCOC(=O)c1ncn2c1[C@@H]1CCCN1C(=O)c1cc(OC)ccc1-2 | -9.65% |  |
| CN[C@@H]1C[C@H]2O[C@@](C)([C@@H]1OC)n1c3ccccc3c3c4c(c5c6ccccc6n2c5c31)C(=O)NC4 | -25.7% |  |
| Clc1ccc([C@@H]2C[C@H]3CC[C@@H]2N3)cn1 | 0.221% |  |
| Nc1ccc([N+](=O)[O-])cc1 | -4.46% |  |
| O=c1oc2ccccc2c(O)c1C(c1ccccc1O)c1c(O)c2ccccc2oc1=O | -2.8% |  |
| CCC(=NCCc1ccccc1)c1c(O)n(C2CCCCC2)c(=O)[nH]c1=O | -16.1% |  |
| CCCCC/C=C\C/C=C\C/C=C\C=C\[C@H](CCCC(=O)O)OO | -9.41% |  |
| CCN(CC)C(=O)c1ccc(NC(=O)c2cc(-n3cnnc3)ccc2Cl)cc1 |  | 1.41 µM (active) |
| COc1ccc(S(=O)(=O)NCc2ccc(C(=O)N3CCC4(CC3)OCCO4)cc2)cc1 | -19.1% |  |
| CNCC[C@H](Oc1ccc(C(F)(F)F)cc1)c1ccccc1 | -9.03% and -8.03% and -3.66% |  |
| Cc1ccc(N(C)C(=O)Oc2cccc3ccc(C)nc23)cc1 | -1.1% |  |
| CCNC[C@H](O)c1cccc(O)c1 | -6.69% |  |

| SMILES | activity change, negative = inhibition | Potency |
| --- | --- | --- |
| CC(=O)O[C@H]1CC[C@@]2(C)[C@@H](CC[C@H]3[C@H]2CC(=O)[C@]2(C)[C@@H]3C[C@@H](N3CC3)[C@H]2C(C)=O)C1 | -8.48% |  |
| CC(C)(O)c1[se]c2ccccc2c1I | -24.2% |  |
| C=CCSSCC=C |  | 8.91 µM (active) |
| Cc1ccnc(-n2c(C)cc(/C=C3\C(=O)NC(=S)N(C)C3=O)c2C)c1 |  | 20 µM (active) |
| CC(Cl)Cl | -8.77% |  |
| CCN1C[C@@]2(COC)CC[C@H](OC)[C@]34[C@@H]1[C@]1(OCO[C@@]15C[C@@H](OC)C1C[C@H]3[C@H]5[C@@H]1OC)[C@H](O)[C@@H]24 | -0.114% |  |
| CCC(C)C(=O)O[C@@H]1C[C@@]2(C)C(c3ccoc3)OC(=O)CC23OC2(C)O[C@@]14[C@@]1(C)C(CC(=O)OC)C5(C)CC1(O)C(O)(C5OC(=O)C1(C)OC1C)C(OC(C)=O)[C@@]34O2 (some centres not stated) | -23.2% |  |
| NCCc1c[nH]c2ccc(O)cc12 | -4.55% and -5.27% and -12.4% |  |
| CCOP(=O)(OCC)C(NC(=O)c1ccc(C)cc1)C(Cl)(Cl)Cl (configuration not stated) | -5.69% |  |
| Cc1ccc(-n2c(C)cc(/C=C3\C(=O)NC(=O)N(C)C3=O)c2C)cc1C | -10.2% |  |
| CCCCC/C=C\C/C=C\C/C=C\CCCCCCC(=O)NCCO | -7.26% and -18.7% |  |
| CC(=O)c1c(O)c(C)c(O)c(Cc2c(O)c3c(c(C(=O)/C=C/c4ccccc4)c2O)OC(C)(C)C=C3)c1O | -19.2% and -15.4% |  |
| CC(=O)NC(=O)NC(C)Cc1ccccc1 (configuration not stated) | -9.28% |  |
| COC(=O)c1ccc2[se]c(CC3CCCCC3)c(I)c2c1 | -2.23% |  |
| CCC(=NCc1ccco1)c1c(O)n(Cc2ccccc2)c(=O)[nH]c1=O |  | 15.8 µM (active) |
| CC(=O)OC1C2CCC3C1(CC(O)[C@@]1(O)[C@@H](CC(O)C1(C)C)[C@]3(C)O)C[C@@]2(C)O (some centres not stated) | -0.742% |  |
| C=CC#N | -3.54% |  |
| CC(C)(c1ccc(OC[C@@H]2CO2)cc1)c1ccc(OC[C@H]2CO2)cc1 |  | 12.6 µM (active) |
| O=c1c2ccccc2nc(-c2ccc(Cl)cc2Cl)n1-c1ccncc1 | -1.06% |  |
| NCC[Se][Se]CCN |  | 2.82 µM (active) |
| O=C(OCC1O[C@@H](OC(=O)c2cc(O)c(O)c(O)c2)[C@@H](OC(=O)c2cc(O)c(O)c(O)c2)[C@@H](OC(=O)c2cc(O)c(O)c(O)c2)[C@@H]1OC(=O)c1cc(O)c(O)c(O)c1)c1cc(O)c(O)c(O)c1 (some centres not stated) |  | 10 µM (active) |
| CC(C)(O)/C=C\C(=O)[C@](C)(O)[C@H]1[C@H](O)C[C@]2(C)[C@@H]3CC=C4[C@@H](C=C(O)C(=O)C4(C)C)[C@]3(C)C(=O)C[C@@]12C | -9.86% |  |
| CC(C)N(CC#CCC1(O)c2ccccc2-c2ccccc21)C(C)C | -8.59% |  |
